Assay results published in the supplement of paper PMC10849652.
The full data set covers some 8,800 targets. This sample favours those with a hit. About 0.5% of all pairs of compound and target were hits. A number with no mark means an inactive call.

Key:
Experiment in all cases: log2 fold change, soluble protein after heating vs DMSO (PISA); higher = thermal stabilisation; K562 lysate, 10 uM; active = over 0.2 and 3.5 SD of the protein, either way, in both replicates (recomputed)
[1] = compound: CN1CC[C@H](c2c(O)cc(O)c3c(=O)cc(-c4ccccc4Cl)oc23)[C@H](O)C1 [alvocidib]
In short: (§1)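 Pellets of K562 cells were dounce-homogenised in PBS pH 7.4 with 1 mM MgCl2, and the crude extract was held at 1 mg/mL protein for a 30 min treatment with 10 μM compound. Aliquots were heated for 3 min over 48°C-58°C and pooled before NP-40 was added to 0.5% at 4°C. The supernatant from 21,000xg for 90 min was quantified by TMTpro 16plex LC-MS/MS with channel sums equalised. Values are reported from duplicates as log-two fold change in thermal stability relative to solvent controls.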

[2] = compound: CN1CCc2c(c3ccccc3n2Cc2ccc(C(=O)NO)cc2)C1 [Tubastatin A]
In short: as §1

[3] = compound: CNC(=O)C1=CC=CC=C1NC2=NC(=NC=C2Cl)NC3=C(C=C(C=C3)N4CCOCC4)OC
In short: as §1

[4] = compound: CNC(=O)c1ccc(Nc2ncc(C(F)(F)F)c(NCc3nccnc3N(C)S(C)(=O)=O)n2)cc1 [defactinib]
In short: as §1

[5] = compound: CNc1nc(-c2ccc3c(N)n[nH]c3c2)cc(N2C[C@@H](C(=O)NC3CCCCC3)CC[C@H]2C)n1
In short: as §1

[6] = compound: COC(=O)N[C@@H](C)CNc1nccc(-c2cn(C(C)C)nc2-c2cc(Cl)cc(NS(C)(=O)=O)c2F)n1 [encorafenib]
In short: as §1

[7] = compound: COC(=O)[C@H](CCSC)NC(=O)C1=C(C=C(C=C1)NC[C@H](CS)N)C2=CC=CC=C2
In short: as §1

[8] = compound: COc1cc(Nc2ncc3c(n2)-c2ccc(Cl)cc2C(c2c(F)cccc2OC)=NC3)ccc1C(=O)O [alisertib]
In short: as §1

[9] = compound: COc1cc2nc(-c3cc(F)ccc3O)nc(N[C@@H]3CNC[C@H]3C(C)(C)O)c2cc1OC
In short: as §1

[10] = compound: COc1cc2ncnc(Nc3ccc(F)c(Cl)c3)c2cc1OCCCN1CCOCC1 [gefitinib]
In short: as §1

[11] = compound: CS(=O)(=O)CCNCc1ccc(-c2ccc3ncnc(Nc4ccc(OCc5cccc(F)c5)c(Cl)c4)c3c2)o1 [lapatinib]
In short: as §1

[12] = compound: CS(=O)(=O)N1CCN(Cc2cc3nc(-c4cccc5[nH]ncc45)nc(N4CCOCC4)c3s2)CC1 [pictilisib]
In short: as §1

[13] = compound: C[C@@H](Oc1cc(-c2cnn(C3CCNCC3)c2)cnc1N)c1c(Cl)ccc(F)c1Cl [crizotinib]
In short: as §1

[14] = compound: C[C@H](C1=CC=C(C=C1)C(=O)NC2=C3C=CNC3=NC=C2)N
In short: as §1

[15] = compound: C[C@H](Nc1ncnc2nc[nH]c12)c1cc2cccc(Cl)c2c(=O)n1-c1ccccc1 [duvelisib]
In short: as §1

[16] = compound: Cc1cc(Nc2cc(CN3CCOCC3)c3nc(C)c(Cc4ccc(Cl)cc4F)n3n2)n[nH]1 [gandotinib]
In short: as §1

[17] = compound: Cc1cc(Nc2cc(N3CCN(C)CC3)nc(Sc3ccc(NC(=O)C4CC4)cc3)n2)n[nH]1 [tozasertib]
In short: as §1

[18] = compound: Cc1ccc(-n2nc(C(C)(C)C)cc2NC(=O)Nc2ccc(OCCN3CCOCC3)c3ccccc23)cc1 [doramapimod]
In short: as §1

[19] = compound: Cc1ccc(NC(=O)c2ccc(CN3CC[C@H](N(C)C)C3)c(C(F)(F)F)c2)cc1Nc1nccc(-c2cncnc2)n1 [bafetinib]
In short: as §1

[20] = compound: Cc1cccc(CC(=O)N2CCc3c2ccc(-c2cn(C)c4ncnc(N)c24)c3F)n1
In short: as §1

Chain of UniProt Q71F56 (Q71F56 whole entry, looked up): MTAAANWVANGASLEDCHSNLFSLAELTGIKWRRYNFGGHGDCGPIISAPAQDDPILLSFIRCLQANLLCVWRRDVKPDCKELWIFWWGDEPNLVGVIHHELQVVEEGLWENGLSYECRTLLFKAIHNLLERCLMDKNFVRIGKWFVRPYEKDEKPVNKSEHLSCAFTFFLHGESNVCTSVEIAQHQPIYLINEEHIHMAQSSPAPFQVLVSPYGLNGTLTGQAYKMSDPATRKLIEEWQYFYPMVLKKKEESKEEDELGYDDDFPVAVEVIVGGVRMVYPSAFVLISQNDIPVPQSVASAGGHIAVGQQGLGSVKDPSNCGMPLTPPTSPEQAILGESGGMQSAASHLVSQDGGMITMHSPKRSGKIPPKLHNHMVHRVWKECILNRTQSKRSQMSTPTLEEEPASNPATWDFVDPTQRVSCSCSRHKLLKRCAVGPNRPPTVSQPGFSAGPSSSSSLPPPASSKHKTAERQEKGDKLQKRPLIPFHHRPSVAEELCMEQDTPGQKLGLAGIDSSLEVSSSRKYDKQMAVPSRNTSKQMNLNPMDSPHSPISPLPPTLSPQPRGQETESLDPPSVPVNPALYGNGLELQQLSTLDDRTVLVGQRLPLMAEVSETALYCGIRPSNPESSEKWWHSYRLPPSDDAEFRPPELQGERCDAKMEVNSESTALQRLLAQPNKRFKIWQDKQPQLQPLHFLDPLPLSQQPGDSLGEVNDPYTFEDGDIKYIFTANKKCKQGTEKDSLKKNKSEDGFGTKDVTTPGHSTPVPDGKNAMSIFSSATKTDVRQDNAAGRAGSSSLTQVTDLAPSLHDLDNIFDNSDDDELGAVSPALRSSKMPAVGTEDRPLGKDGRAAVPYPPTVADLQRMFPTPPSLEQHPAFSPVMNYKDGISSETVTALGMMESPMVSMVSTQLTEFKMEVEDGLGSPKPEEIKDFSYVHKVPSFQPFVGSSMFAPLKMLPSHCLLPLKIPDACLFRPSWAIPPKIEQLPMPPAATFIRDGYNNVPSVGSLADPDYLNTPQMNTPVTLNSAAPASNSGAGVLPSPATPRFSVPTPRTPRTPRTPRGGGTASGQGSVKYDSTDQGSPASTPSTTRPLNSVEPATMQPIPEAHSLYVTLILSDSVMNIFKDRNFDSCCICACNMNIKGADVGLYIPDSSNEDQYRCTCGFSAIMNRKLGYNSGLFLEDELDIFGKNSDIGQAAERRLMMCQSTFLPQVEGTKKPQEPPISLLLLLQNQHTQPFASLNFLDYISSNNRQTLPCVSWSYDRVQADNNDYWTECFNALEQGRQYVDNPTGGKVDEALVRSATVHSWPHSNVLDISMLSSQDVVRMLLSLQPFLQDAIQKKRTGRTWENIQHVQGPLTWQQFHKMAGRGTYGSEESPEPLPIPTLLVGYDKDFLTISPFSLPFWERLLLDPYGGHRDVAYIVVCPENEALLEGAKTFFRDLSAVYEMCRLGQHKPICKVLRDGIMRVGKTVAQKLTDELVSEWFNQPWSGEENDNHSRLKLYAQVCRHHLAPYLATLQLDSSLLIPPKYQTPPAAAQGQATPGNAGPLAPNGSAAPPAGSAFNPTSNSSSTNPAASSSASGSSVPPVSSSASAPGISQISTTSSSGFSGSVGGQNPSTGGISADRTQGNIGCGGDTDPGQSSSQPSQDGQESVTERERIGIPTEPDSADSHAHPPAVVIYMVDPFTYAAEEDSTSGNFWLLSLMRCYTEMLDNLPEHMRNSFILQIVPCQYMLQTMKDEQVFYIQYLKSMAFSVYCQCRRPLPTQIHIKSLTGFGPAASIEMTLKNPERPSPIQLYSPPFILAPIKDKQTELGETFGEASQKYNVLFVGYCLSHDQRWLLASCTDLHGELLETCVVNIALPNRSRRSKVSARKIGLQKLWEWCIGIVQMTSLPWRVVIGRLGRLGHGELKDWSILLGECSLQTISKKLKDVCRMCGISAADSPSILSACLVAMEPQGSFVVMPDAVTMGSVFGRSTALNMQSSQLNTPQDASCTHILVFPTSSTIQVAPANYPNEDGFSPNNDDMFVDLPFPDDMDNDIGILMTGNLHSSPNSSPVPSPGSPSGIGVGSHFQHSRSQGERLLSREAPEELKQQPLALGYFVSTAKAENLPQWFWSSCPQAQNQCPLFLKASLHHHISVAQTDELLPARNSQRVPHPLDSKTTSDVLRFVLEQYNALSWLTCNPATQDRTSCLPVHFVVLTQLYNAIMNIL
Chain of UniProt Q8WVR3 (Q8WVR3 whole entry, looked up): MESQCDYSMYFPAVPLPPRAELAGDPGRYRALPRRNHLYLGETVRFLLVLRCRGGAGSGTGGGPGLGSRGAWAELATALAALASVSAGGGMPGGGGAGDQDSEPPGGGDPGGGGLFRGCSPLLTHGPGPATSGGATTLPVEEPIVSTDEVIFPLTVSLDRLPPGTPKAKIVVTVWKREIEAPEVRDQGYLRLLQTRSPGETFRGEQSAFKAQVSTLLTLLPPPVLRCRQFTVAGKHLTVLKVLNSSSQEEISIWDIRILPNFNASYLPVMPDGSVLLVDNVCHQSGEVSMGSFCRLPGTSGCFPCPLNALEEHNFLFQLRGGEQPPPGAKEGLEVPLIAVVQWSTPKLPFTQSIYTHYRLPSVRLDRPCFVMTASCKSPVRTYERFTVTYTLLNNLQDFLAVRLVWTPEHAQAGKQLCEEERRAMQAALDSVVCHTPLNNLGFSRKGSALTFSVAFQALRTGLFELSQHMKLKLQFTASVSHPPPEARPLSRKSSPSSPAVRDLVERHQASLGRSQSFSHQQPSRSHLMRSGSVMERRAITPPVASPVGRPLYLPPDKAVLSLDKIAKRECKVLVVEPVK
Chain of UniProt Q15334 (Q15334 whole entry, looked up): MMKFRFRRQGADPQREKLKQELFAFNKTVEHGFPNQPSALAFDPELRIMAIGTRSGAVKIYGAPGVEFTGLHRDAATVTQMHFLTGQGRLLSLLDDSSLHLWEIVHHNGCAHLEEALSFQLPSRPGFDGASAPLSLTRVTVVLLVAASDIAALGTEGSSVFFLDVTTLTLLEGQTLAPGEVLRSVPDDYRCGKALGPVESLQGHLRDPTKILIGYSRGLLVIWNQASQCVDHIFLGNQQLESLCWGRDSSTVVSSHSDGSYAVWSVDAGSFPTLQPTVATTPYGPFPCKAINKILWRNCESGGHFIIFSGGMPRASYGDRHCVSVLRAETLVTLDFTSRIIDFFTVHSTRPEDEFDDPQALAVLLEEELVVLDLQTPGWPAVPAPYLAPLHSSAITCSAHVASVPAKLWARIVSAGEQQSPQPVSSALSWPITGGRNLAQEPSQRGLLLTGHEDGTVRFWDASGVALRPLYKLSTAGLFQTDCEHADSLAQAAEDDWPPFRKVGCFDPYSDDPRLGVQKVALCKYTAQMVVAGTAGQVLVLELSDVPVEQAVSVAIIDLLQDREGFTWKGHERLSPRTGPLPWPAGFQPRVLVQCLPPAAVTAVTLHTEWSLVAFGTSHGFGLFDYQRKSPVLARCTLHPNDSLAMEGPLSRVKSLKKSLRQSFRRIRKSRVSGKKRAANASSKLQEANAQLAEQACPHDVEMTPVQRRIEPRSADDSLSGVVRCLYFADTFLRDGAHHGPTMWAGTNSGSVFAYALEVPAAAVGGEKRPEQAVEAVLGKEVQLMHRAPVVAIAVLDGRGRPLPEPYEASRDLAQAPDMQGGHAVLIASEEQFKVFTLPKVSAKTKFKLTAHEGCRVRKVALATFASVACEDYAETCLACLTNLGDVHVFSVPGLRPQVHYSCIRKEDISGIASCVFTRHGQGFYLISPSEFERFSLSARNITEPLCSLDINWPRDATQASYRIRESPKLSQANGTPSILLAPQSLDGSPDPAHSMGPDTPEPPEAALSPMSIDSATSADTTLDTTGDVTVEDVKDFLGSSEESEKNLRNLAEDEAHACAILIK
Chain of UniProt Q9HAP2 (Q9HAP2 whole entry, looked up): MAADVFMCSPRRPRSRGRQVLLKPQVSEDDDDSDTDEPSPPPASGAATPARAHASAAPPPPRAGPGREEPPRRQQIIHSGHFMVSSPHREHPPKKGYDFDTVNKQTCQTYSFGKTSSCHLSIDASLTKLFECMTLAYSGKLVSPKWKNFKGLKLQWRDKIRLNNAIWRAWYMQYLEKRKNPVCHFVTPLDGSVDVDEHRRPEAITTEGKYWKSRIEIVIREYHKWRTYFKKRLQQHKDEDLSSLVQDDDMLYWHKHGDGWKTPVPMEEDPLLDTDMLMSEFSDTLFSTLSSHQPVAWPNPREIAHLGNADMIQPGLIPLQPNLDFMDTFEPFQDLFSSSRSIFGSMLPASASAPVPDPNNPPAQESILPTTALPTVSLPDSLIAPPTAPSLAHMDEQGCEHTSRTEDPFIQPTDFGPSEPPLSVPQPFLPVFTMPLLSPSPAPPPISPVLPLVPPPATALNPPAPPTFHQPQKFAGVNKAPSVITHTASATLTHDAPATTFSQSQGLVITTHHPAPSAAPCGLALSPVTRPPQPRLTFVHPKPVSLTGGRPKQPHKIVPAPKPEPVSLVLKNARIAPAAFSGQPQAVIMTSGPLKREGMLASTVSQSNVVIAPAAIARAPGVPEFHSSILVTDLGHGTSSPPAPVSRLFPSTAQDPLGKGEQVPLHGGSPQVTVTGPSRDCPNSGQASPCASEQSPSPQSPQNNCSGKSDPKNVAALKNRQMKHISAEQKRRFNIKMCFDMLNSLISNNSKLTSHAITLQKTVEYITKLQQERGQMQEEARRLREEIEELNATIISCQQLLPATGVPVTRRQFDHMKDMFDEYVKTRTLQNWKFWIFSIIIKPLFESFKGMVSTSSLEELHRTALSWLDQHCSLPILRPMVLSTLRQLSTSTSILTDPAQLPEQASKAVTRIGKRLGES
Chain of UniProt Q15013 (Q15013 whole entry, looked up): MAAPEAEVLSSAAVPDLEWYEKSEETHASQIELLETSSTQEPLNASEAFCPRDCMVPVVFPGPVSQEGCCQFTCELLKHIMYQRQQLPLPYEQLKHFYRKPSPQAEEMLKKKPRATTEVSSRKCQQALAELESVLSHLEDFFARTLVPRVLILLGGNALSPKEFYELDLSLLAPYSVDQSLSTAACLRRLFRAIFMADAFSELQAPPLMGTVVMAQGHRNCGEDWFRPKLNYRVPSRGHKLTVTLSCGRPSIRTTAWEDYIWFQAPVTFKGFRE

Target	log2 fold change [1]	log2 fold change [2]	log2 fold change [3]	log2 fold change [4]	log2 fold change [5]	log2 fold change [6]	log2 fold change [7]	log2 fold change [8]	log2 fold change [9]	log2 fold change [10]	log2 fold change [11]	log2 fold change [12]	log2 fold change [13]	log2 fold change [14]	log2 fold change [15]	log2 fold change [16]	log2 fold change [17]	log2 fold change [18]	log2 fold change [19]	log2 fold change [20]
MAPK9 (UniProt P45984)	0.028	-0.064	0.44 (active)	0.056	0.006	0.17	-0.019	-0.021	0.006	0.027	0.001	0.088	-0.021	0.026	0.006	0.035	0.033	0.192	-0.011	-0.15
LLGL1 (UniProt Q15334)	0.026	-0.105	0.032	-0.013	-0.034	0.052	0.108	-0.032	0.121	-0.065	-0.005	-0.058	-0.025	0.263 (active)	0.096	-0.011	0.054	0.006	-0.104	-0.019
MORC3 (UniProt Q14149)	-0.015	-0.098	0.017	0.018	-0.028	0.007	0.038	-0.003	0.021	-0.01	0.021	-0.037	-0.02	0.005	-0.001	-0.053	0.001	0.024	-0.001	0.014
MCMBP (UniProt Q9BTE3)	0.035	-0.078	0.029	0.041	-0.003	-0.001	0.074	0.005	0	0.011	0.008	-0.027	-0.032	0.048	0.002	-0.083	-0.007	-0.001	-0.007	-0.048
KIFC1 (UniProt Q9BW19)	-0.022	-0.15	-0.013	-0.003	0.024	-0.03	0.14	0.011	0.008	-0.01	-0.021	-0.013	-0.019	-0.016	-0.003	-0.05	0.047	0.021	-0.027	0.031
MAPKAPK3 (UniProt Q16644)	0.038	-0.125	0.015	0.033	-0.11	-0.015	0.055	-0.055	0.006	0.148	0	-0.013	-0.026	0.034	-0.038	-0.044	0.046	-0.025	0.026	-0.014
MAP11 (UniProt Q8WVR3)	-0.117	-0.091	0.021	0.076	0.004	-0.058	-0.084	-0.001	-0.025	-0.046	-0.047	-0.028	-0.011	-0.102	-0.04	-0.06	-0.024	-0.024	-0.021	0.001
MIPEP (UniProt Q99797)	0.027	0.011	-0.03	0.025	-0.067	-0.012	0.154	-0.038	-0.009	-0.007	-0.013	-0.031	0.041	-0.004	-0.022	-0.049	0.072	-0.059	0.016	0.04
MOCS1 isoform 8 (UniProt Q9NZB8)	-0.108	-0.008	0.002	0.113	-0.105	0.039	-0.055	-0.099	0.003	0.395 (active)	-0.022	-0.003	-0.046	-0.078	0	0.012	0.11	0.018	-0.032	0.04
MED13L (UniProt Q71F56)	0.042	-0.069	0.016	-0.011	-0.004	0.02	0.021	-0.084	-0.005	0.01	0.034	-0.072	-0.039	-0.047	-0.083	-0.005	-0.019	0.026	-0.061	0.035
MLXIP (UniProt Q9HAP2)	-0.035	-0.016	-0.049	-0.029	-0.017	0.027	-0.016	0.002	-0.051	-0.047	-0.009	-0.049	-0.023	-0.052	-0.078	-0.032	0.019	0.009	-0.01	0.043
LZTR1 (UniProt Q8N653)	0.178	-0.168	-0.001	-0.036	-0.012	-0.039	0.174	-0.047	0.137	0.091	0.177	-0.031	-0.092	0.135	-0.033	-0.121	-0.023	0.083	0.005	0.026
LAGE3 (UniProt Q14657)	-0.013	0.004	-0.001	-0.194	-0.035	0.047	-0.076	0.224	-0.042	0.107	0.002	-0.032	-0.014	0.04	-0.12	-0.013	0.043	0.009	0.084	0.013
MORF4L1 isoform 2 (UniProt Q9UBU8)	-0.01	0.001	-0.001	-0.005	0.247 (active)	-0.023	-0.021	0.045	0.044	0.008	0.024	0.023	0.025	-0.058	0.021	0.037	-0.019	-0.047	-0.01	0.006
LAP3 (UniProt P28838)	-0.249	0.082	0.069	-0.063	0.191	0.006	0.004	-0.02	0.038	-0.004	-0.021	0.003	-0.102	-0.531 (active)	0.034	0.385 (active)	-0.126	0.02	0.014	0.331 (active)
MAD2L1BP isoform 3 (UniProt Q15013)	0.047	-0.135	0.088	0.068	-0.012	0.138	0.234	0.052	-0.009	-0.054	0.017	-0.155	-0.094	0.022	0.048	-0.009	-0.071	0.12	-0.041	0.008
